Source: PubChem BioAssay (The Scripps Research Institute Molecular Screening Center)
TEAD-YAP block: TEAD-YAP interaction inhibition, primary screen, TEAD-YAP interaction inhibitor project, luminescence, HEK-TIYL cells | inhibition, % at 9.12 µM | 1.4% of 640,000 active | TEAD-Gal4/YAP UAS-luciferase luminescence | AID 1259422, 2018; in the data active = inhibition above about 32%
MITF inh: MITF inhibitors, primary screen, biochemical, AlphaScreen, human; Microphthalmia-associated transcription factor (Homo sapiens), O75030; AID 1259374, 2018; inhibition, % at 2.6 µM; AlphaScreen MITF homodimerization, bead proximity signal; 0.91% of 650,000 active; in the data active = inhibition above about 50%
FBW7 activator: FBW7 E3 ligase activators, primary screen, biochemical, AlphaScreen, human. AlphaScreen FBW7–phospho-cyclin E peptide binding, activator screen. normalized activity (activation), % at 26.1 µM. 0.13% of 650,000 active. AID 1259310, 2017; in the data active = normalized activity above about 1.9%;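 also: purified mutant Fbw7 with reduced substrate affinity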
Target sequence (Q969H0 whole entry, looked up): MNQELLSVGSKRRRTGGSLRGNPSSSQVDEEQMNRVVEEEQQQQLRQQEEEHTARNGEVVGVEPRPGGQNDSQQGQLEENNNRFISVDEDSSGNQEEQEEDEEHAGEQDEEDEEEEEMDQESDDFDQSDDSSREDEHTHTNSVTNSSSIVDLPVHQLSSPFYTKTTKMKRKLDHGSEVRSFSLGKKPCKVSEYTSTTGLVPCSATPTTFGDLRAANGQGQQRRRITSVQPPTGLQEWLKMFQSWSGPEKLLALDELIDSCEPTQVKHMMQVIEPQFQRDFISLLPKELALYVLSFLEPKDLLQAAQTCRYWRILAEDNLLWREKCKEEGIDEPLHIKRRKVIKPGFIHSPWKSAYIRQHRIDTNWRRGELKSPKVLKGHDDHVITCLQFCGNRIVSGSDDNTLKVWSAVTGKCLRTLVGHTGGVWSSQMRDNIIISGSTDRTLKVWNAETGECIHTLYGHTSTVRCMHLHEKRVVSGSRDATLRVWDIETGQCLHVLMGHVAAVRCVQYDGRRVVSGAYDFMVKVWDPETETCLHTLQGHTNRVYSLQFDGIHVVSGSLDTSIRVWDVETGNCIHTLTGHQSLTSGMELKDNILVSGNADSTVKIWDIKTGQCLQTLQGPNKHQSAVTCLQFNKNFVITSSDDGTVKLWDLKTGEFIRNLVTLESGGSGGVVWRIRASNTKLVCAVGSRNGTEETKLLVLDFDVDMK
GPR151 activ: activators of human GPR151, primary screen, cell-based, PathHunter beta-arrestin, luminescence | G-protein coupled receptor 151 (Homo sapiens), Q8TDV0 | PathHunter beta-arrestin GPR151 cells | activation, % at 11.2 µM | 1% of 650,000 active | AID 1508602, 2020; in the data active = activation above about 4.9%
Large screens that a line does not name were inactive; ! = a repeat was not active. Sampled rows, rich in hits. Any-hit rate of the full collection: about 3.5%.

CCOC(=O)c1sc(NC(C)=O)cc1C	none
COc1ccc(/C=C2/C(=O)NC(=O)N(Cc3ccco3)C2=O)cc1OC	none
Cc1ccc(Nc2nc(CSc3nnc(N)s3)cs2)cc1	TEAD-YAP block 44
COc1ccc(CCNc2nc(N3CCN(Cc4ccc5c(c4)OCO5)CC3)nc3c2ncn3C2CCCCC2)cc1	none
CC(=O)NC(C)c1nc2cccnc2n1C(C)C (stereo not given)	none
CCn1c2ccccc2c2cc(CN3CCN(Cc4cc(OC)ccc4O)CC3)ccc21	MITF inh 62.5
CN1C=CC=C/C1=C(/C#N)C(=O)Nc1ccc(Cl)cc1	none
O=[N+]([O-])c1cc(NS(=O)(=O)c2ccccc2)cc([N+](=O)[O-])c1	none
COc1cc(-c2noc(C3CC(=O)N(c4ccc(C)cc4C)C3)n2)cc(OC)c1OC (stereo not given)	TEAD-YAP block 44
CCCCOc1ccc(C(=O)Nc2nc(-c3ccc(OC)cc3OC)cs2)cc1	none
Cc1cccc(-n2ncc3c(Nc4cccc5c4CCCC5)ncnc32)c1	TEAD-YAP block 42
COc1ccc(-c2noc(C3CCCN(C(=O)c4c(OC)cccc4OC)C3)n2)cc1 (stereo not given)	TEAD-YAP block 47
COc1ccc(Nc2c(-c3ccc4c(c3)OCC(=O)N4)c(=O)c2=O)cc1OC	none
COc1ccc2c(c1)CC(c1nc3cc(-c4ccnc5[nH]ccc45)c(F)cc3[nH]1)CO2 (stereo not given)	TEAD-YAP block 50
O=C(Nn1c(C2CC2)nc2cc(Cl)ccc2c1=O)c1ccccc1	TEAD-YAP block 53.2
CC1(C)CC(=NNC(=O)c2n[nH]c3c2CCC3)CC(C)(C)N1	TEAD-YAP block 62
COc1cc([C@@H]2c3cc4c(cc3C(OC3O[C@@H]5COC(C)O[C@H]5[C@H](O)[C@H]3O)C3COC(=O)[C@@H]32)OCO4)cc(OC)c1O (stereo not given in full)	none
OCCNc1nc(Nc2ccc(N3CCOCC3)cc2)nc2c1ncn2-c1ccsc1	TEAD-YAP block 60.3
COc1cc([N+](=O)[O-])c2nccnc2c1	none
CC(=O)c1ccc(-c2cc(F)cc3c2OC(CNC(=O)/C=C/c2cccnc2)C3)s1 (stereo not given)	TEAD-YAP block 33
O=C1CN(S(=O)(=O)c2ccc3ccccc3c2)c2ccccc2N1	none
COc1cc(/C=C2/C(=N)N3OC(C)=CC3=NC2=O)ccc1OCc1ccc2c(c1)OCO2	TEAD-YAP block 48.2
O=C(/C=C/c1cccc([N+](=O)[O-])c1)NNc1c(F)c(F)cc(F)c1F	none
CCOC(=O)/C=C(\Nc1ccc(C)cc1N)c1ccccc1	TEAD-YAP block 37.9
COC(=O)C1=C(C)N=c2s/c(=C\c3ccccc3OC)c(=O)n2C1c1ccc(C(C)C)cc1 (stereo not given)	none
O=C1c2ccccc2-c2c(Nc3ccccc3)c(=O)[nH]c3cccc1c23	TEAD-YAP block 49
COc1ccc2c(c1)CC(C(=O)Nc1ccc(-c3cn[nH]c3)cc1OCC1CCCO1)CO2 (stereo not given)	none
C[n+]1c2cc(N)ccc2cc2ccc(N)cc21 (tested in a mixture with another compound)	MITF inh 57
CCN(CC)CCOC(=O)c1ccc2nc(NC(=O)c3ccc([N+](=O)[O-])cc3)sc2c1	none
COC(=O)C1=C(OC)C(=O)OC12C=CC(=O)C=C2	TEAD-YAP block 80
CC(=O)c1ccc(/C=C/c2nc3ccccc3n2C)o1	TEAD-YAP block 52.7
CC1=C(C(=O)OCCOc2ccccc2)C(c2ccccc2[N+](=O)[O-])C2=C(CCCC2=O)N1 (stereo not given)	TEAD-YAP block 34.5
C[n+]1c2cc(N)ccc2cc2ccc(N)cc21	MITF inh 52!
O=C(COc1ccc(Br)cc1Cl)Nc1ncn[nH]1	TEAD-YAP block 46
CC(=O)C1=NN(c2ccc(Cl)cc2)C(c2ccc3c(c2)OCO3)N1C(C)(C)C (stereo not given)	FBW7 activator 2.0
CSc1cnn(-c2ccccc2)c(=O)c1SC	FBW7 activator 1.9
Cc1cc(/C=C2/C(=O)NC(=O)N(Cc3ccco3)C2=O)c(C)n1-c1ccc(F)cc1	none
C1=C[C@H]2c3cc(C45CC6CC(CC(C6)C4)C5)ccc3N[C@@H](c3cccnc3)[C@H]2C1	none
C=CCNC(=S)NNc1ccc(C(F)(F)F)cc1[N+](=O)[O-]	none
CC(C)n1cnc2c(NCc3nc4ccccc4[nH]3)nc(Nc3cnccn3)nc21	TEAD-YAP block 78
CCN(CC)c1ncnc2c1cnn2-c1ccc(Cl)cc1	TEAD-YAP block 70
CCOC(=O)c1cnc2c(OC)cccc2c1NCC1CCCN1CC (stereo not given)	none
CCOC(=O)c1nnn(-c2nonc2N)c1CN(Cc1ccccc1)C(C)C	TEAD-YAP block 44
